21 compounds from PubChem BioAssay (EPA / NIEHS) can be followed below.

Read-out in assay [1]: Monokine induced gamma interferon (MIG), CXCL9 (gene 4283)
In words: BSK_3C_MIG: BioMAP Diversity Plus: 3C Assay for Monokine induced gamma interferon (MIG) Biomarker Activity (AID 2283021). Conditions: primary human endothelial cells (HUVEC); actives raise or lower the signal. An outline of the steps: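 After 24 h of treatment, human umbilical vein endothelial cultures (3C system) had their MIG biomarker level determined by ELISA, with DMSO serving as negative control.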

Assay [2] addresses human Vitamin D Receptor (VDR), VDR (gene 7421) (UniProt P11473). The experiment in a line: ATG_VDR_TRANS: Attagene TRANS-FACTORIAL HepG2 Assay for human Vitamin D Receptor (VDR) (AID 2283022; active means hit-call score of the fitted dose curve at least 0.9, where 1 is the maximum). An outline of the steps:
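Fluorescence of labelled reporter cDNA fragments, resolved by capillary electrophoresis, gives mRNA induction after 24 h treatment of HepG2 cells carrying transfected Gal4-fusion reporter units. Activity is fitted in the positive direction with DMSO as baseline.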

Assay [3] is described as follows: BSK_3C_SRB: Viability Assessment in the BioMAP Diversity Plus: 3C Assay (AID 2283023).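 Further: fitted both ways against DMSO so a hit may be signal rise or drop.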 Conditions: primary human endothelial cells (HUVEC). An outline of the steps: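 Cells were dosed with chemical, cultured 24 h, fixed with 10% TCA, stained with 0.1% SRB and read at 560 nm. Human umbilical vein endothelium was used; DMSO served as negative control and baseline.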

Read-out in assay [4]: Matrix Metallopeptidase 1 (MMP1), MMP1 (gene 4312)
In words: BSK_BE3C_MMP1: BioMAP Diversity Plus: BE3C Assay for Matrix Metallopeptidase 1 (MMP1) Biomarker Activity (AID 2283024). Particulars: primary human bronchial epithelial cells; actives raise or lower the signal. A digest of the protocol: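 Dose cells, wait 24 h, run MMP1 ELISA; cells are human bronchial epithelial primaries. Both increases and decreases relative to DMSO counted.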

A short description of assay [5]: BSK_3C_Vis: BioMAP Diversity Plus: 3C Assay for Morphology Visualization (AID 2283025).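 Further: fitted both ways so gain or loss versus DMSO counts.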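 On AC50: light microscopy image of cell morphology used as background control.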 Conditions: primary human endothelial cells (HUVEC). A digest of the protocol: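 Endothelial cells from human umbilical vein were treated with test chemicals for 24 h and inspected by light microscopy for changes in cell conformation.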
Read-out in assay [6]: Pselectin, SELP (gene 6403)
In words: BSK_4H_Pselectin: BioMAP Diversity Plus: 4H Assay for Pselectin Biomarker Activity (AID 2283026). Conditions: primary human endothelial cells (HUVEC); actives raise or lower the signal. A digest of the protocol:
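Human vascular endothelium from umbilical vein; P-selectin measured by ELISA at 24 h post-dose, with cytotoxicity checked by sulforhodamine B total-protein staining in parallel cultures (0.1% SRB after 10% TCA fixation, read at 560 nm).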

Assay [7] can be described thus: BSK_4H_SRB: Viability Assessment in the BioMAP Diversity Plus: 4H Assay (AID 2283027).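 Further: cells exposed to compound for 24 h before staining.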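 On AC50: curves fitted both ways versus DMSO so AC50 may be loss or gain.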 Particulars: primary human endothelial cells (HUVEC). An outline of the steps: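 Human umbilical vein endothelial cells, 24 h after chemical dosing; total protein measured by 0.1% sulforhodamine B staining after 10% TCA fixation, read at 560 nm. Bidirectional fitting against DMSO.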

Assay [8] is described as follows: BSK_BE3C_SRB: Viability Assessment in the BioMAP Diversity Plus: BE3C Assay (AID 2283028). Particulars: primary human bronchial epithelial cells. A digest of the protocol: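 Overt cytotoxicity was assessed as total protein in confluent human primary bronchial epithelial cultures 24 h after chemical addition, using 0.1% sulforhodamine B staining read at 560 nm.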

Read-out in assay [9]: Thrombomodulin, THBD (gene 7056)
The experiment in a line: BSK_3C_Thrombomodulin: BioMAP Diversity Plus: 3C Assay for Thrombomodulin Biomarker Activity (AID 2283029). Conditions: primary human endothelial cells (HUVEC); actives raise or lower the signal. A digest of the protocol:
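Thrombomodulin ELISA, human primary HUVEC, 24 h post-dose; data fitted in both directions relative to DMSO.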

Read-out in assay [10]: Urokinase-type plasminogen activator receptor (uPAR), PLAUR (gene 5329)
In words: BSK_4H_uPAR: BioMAP Diversity Plus: 4H Assay for Urokinase-type plasminogen activator receptor (uPAR) Biomarker Activity (AID 2283030). Particulars: primary human endothelial cells (HUVEC); actives raise or lower the signal. An outline of the steps:
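Chemicals are dosed onto human vascular endothelial primary cells (umbilical vein). After 24 h, uPAR is read by ELISA. Gain or loss of signal is fitted relative to DMSO.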

Records with an inconclusive call do not appear. Calls of active or inactive are those of the source. How the source made its calls, unless noted: active means hit-call score of the fitted dose curve at least 0.9, where 1 is the maximum; inactive means score below 0.9.

Chain of human Vitamin D Receptor (VDR), VDR (gene 7421) (P11473 whole entry, looked up, the tested form may be a part): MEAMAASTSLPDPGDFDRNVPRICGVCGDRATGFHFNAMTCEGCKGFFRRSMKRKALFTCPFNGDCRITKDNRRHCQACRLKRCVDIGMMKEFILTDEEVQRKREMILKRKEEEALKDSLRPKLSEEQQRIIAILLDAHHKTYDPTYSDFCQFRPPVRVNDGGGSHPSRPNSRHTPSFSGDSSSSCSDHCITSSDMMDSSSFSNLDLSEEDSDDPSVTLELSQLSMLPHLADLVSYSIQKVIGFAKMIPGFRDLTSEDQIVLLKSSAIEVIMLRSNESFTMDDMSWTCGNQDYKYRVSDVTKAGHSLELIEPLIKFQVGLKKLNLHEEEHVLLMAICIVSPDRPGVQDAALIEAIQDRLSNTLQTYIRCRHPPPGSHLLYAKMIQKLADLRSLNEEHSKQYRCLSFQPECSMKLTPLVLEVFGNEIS

Regarding `COc1ccc(S(=O)(=O)N2C(=O)[C@@](c3ccccc3OC)(N3C[C@H](O)C[C@H]3C(=O)N(C)C)c3cc(Cl)ccc32)c(OC)c1`, the result in assay [1], in [2], in assay [4], in [6], in assay [8] and in [9] was inactive. The AC50 in assay [3] is 27 µM (active); in assay [5] it was 39 µM (active); in [7], 29.3 µM (active).

`Cc1nc(C)nc(N2C[C@@H](C)N(c3ccnc([C@@H](C)O)n3)[C@@H](C)C2)n1`: the outcome in assay [1], in assay [2], in assay [3], in assay [4], in [5] and in assay [6] was inactive. Further, the result in assay [7], in assay [8] and in [9] was inactive.

As for `COc1ccc2c(c1)c(CC(=O)O)c(C)n2C(=O)c1ccc(Cl)cc1`, the result in [1], in assay [2], in assay [3], in assay [5], in [6] and in assay [7] was inactive. In addition, the outcome in assay [8] and in assay [9] was inactive. The concentration at half-maximal activity (AC50) in [4] was 7.79 µM (active).

`Cc1c(C(=O)O)c(O)cc2c1C(=O)c1c(O)c([C@@H]3O[C@H](CO)[C@@H](O)[C@H](O)[C@H]3O)c(O)c(O)c1C2=O`: the result in [1], in [2], in assay [3], in assay [4], in assay [5] and in assay [6] was inactive. Further, the result in assay [7], in assay [8] and in assay [9] was inactive.

Turning to `c1cc(-c2ccncc2)ccn1`, the result in [1], in [2], in [3], in assay [4], in [6] and in assay [7] was inactive. In addition, the result in assay [8] and in [9] was inactive. For the same compound, in assay [5], the AC50 is 39 µM (active).

As for `Cc1oc(-c2ccccc2)nc1CCOc1cccc2c1ccn2CCC(=O)O`, the outcome in [1], in [2], in [3], in assay [4], in assay [5] and in assay [6] was inactive. The outcome in assay [7], in [8] and in [9] was inactive.

Take `CCCCCC(=O)O`: the result in [1], in assay [2], in [3], in assay [4], in [5] and in assay [6] was inactive. Further, the outcome in assay [7], in [8] and in [9] was inactive.

As to `COCCOC[C@H](CC1(C(=O)NC2CCC(C(=O)O)CC2)CCCC1)C(=O)Oc1ccc2c(c1)CCC2` (stereo partly drawn), the result in assay [1], in assay [2], in assay [3], in [4], in assay [5] and in assay [6] was inactive. For the same compound, the result in assay [7], in assay [8] and in [9] was inactive.

Turning to `CCCCCCCCCCCC(=O)OC`, the outcome in assay [1], in assay [2], in assay [3], in assay [4], in [5] and in assay [6] was inactive. Besides, the outcome in assay [7], in assay [8] and in assay [9] was inactive.

Regarding `COc1cc(S(=O)(=O)O)c(C)cc1N=Nc1c(O)ccc2cc(S(=O)(=O)O)ccc12`, the result in assay [1], in [2], in assay [3], in assay [4], in assay [5] and in assay [6] was inactive. The outcome in [7], in assay [8] and in assay [9] was inactive.

Consider `COC(=O)c1ccc(O)cc1`, for which the outcome in [1], in [2], in assay [3], in assay [4], in assay [5] and in assay [6] was inactive. Also, the outcome in assay [7], in assay [8] and in assay [9] was inactive.

Consider `O=C(N[C@@H](Cc1ccccc1)[C@@H](O)C(=O)N1C[C@@H](O)[C@@H](O)C1)c1cc2cc(Cl)ccc2[nH]1`, for which the result in assay [1], in assay [2], in assay [3], in [4], in [5] and in [6] was inactive. Besides, the result in assay [7], in assay [8] and in [9] was inactive.

As for `CCNc1cccc(C)c1`, the result in [1], in assay [2], in [3], in assay [4], in [5] and in assay [6] was inactive. Moreover, the result in [7], in assay [8], in [9] and in assay [10] was inactive.

Regarding `CCCCCCC(=O)OCC`, the result in assay [1], in assay [2], in assay [3], in assay [4], in assay [5] and in assay [6] was inactive. Moreover, the outcome in assay [7], in assay [8] and in assay [9] was inactive.

As to `C[C@]12C=CC(=O)C=C1CC[C@@H]1[C@@H]2C(=O)C[C@@]2(C)[C@H]1CC[C@]2(O)C(=O)CO`, the outcome in assay [1], in assay [2], in assay [3], in assay [4], in [5] and in [6] was inactive. For the same compound, the outcome in [7], in assay [8], in assay [9] and in assay [10] was inactive.

With `O=c1[nH]cc(F)c(=O)[nH]1`, the result in [1], in assay [2], in assay [4], in assay [5], in assay [6] and in [7] was inactive. The outcome in assay [8] and in assay [9] was inactive. The concentration at half-maximal activity (AC50) in assay [3] was 20.4 µM (active).

Consider `NS(=O)(=O)c1cc2c(cc1Cl)NCNS2(=O)=O`, for which the outcome in [1], in assay [2], in assay [3], in assay [4], in assay [5] and in assay [6] was inactive. Also, the outcome in assay [7], in assay [8] and in assay [9] was inactive.

Turning to `Cc1ccc(C)c(O)c1C`, the outcome in assay [1], in assay [2], in [3], in [4], in assay [5] and in assay [6] was inactive. For the same compound, the outcome in [7], in assay [8] and in [9] was inactive.

Take `Cc1ccc(N(C)C)cc1`: the outcome in assay [1], in assay [2], in assay [3], in [4], in assay [5] and in assay [6] was inactive. Further, the result in assay [7], in assay [8] and in [9] was inactive.

Regarding `Cc1cc(=O)[nH]c(=S)[nH]1`, the outcome in [1], in assay [2], in [3], in assay [4], in assay [5] and in [6] was inactive. Moreover, the outcome in [7], in assay [8], in assay [9] and in assay [10] was inactive.

`CC(C)(C)c1cc(O)c(C(C)(C)C)cc1O`: the result in assay [1], in [3], in assay [4], in [8] and in assay [9] was inactive. Further, the AC50 was 61.2 µM (active) in assay [2]; 9.8 µM (active) in assay [5]; 5.24 µM (active) in assay [6]; 3.45 µM (active) in [7]; 4.17 µM (active) in assay [10].

For orientation: AC50 means the concentration at which the activity in the assay is half-maximal.
